Test results published in PubChem BioAssay (NCATS).
Records with an inconclusive call do not appear. Unmarked numbers belong to inactive results. Activity calls are given as the source filed them. Calls come from the whole dose curve; as a rule, active = well fitted cell-killing curve with a large enough effect; inconclusive = small, poorly fitted or top-dose-only effect; inactive = flat fitted curve, though single readings scatter.

test: Cell Viability - LYMP2-007 (AID 979); conditions: LYMP2-007 lymphoblastoid cell viability; series mostly up to 92.2 µM; activity change, negative = cytotoxicity: at the top concentration;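 note: cells exposed to compound for 24 h before reading; nearly all actives have a fitted effect of over 60% in size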;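 for activity change, negative = cytotoxicity: 0% = DMSO only and the negative end = 92 µM tetraoctylammonium bromide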
Description: NIH Chemical Genomics Center [NCGC]
NIH Molecular Libraries Screening Centers Network [MLSCN]
National Institutes of Environmental Health Sciences [NIEHS]
National Toxicology Program [NTP]
We have developed a 1536-well cell-based assay for quantitative high throughput screening (qHTS) against a number of cell lines to determine in vitro cytotoxicity of small molecules. This particular assay uses a human lymphoblastoid cell line (LYMP2-007) purchased from Coriell Institute for Medical Research.
NCGC Assay Protocol Summary:
The CellTiter-Glo luminescent cell viability assay (Promega) is a homogeneous method to measure the number of viable cells in culture. The end point readout of this assay is based on quantitation of intracellular ATP, an indicator of metabolic activity, using the luciferase reaction. Luciferase catalyzes the oxidation of beetle Luciferin to oxyluciferin and light in the presence of ATP. The luminescent signal is proportional to amount of ATP present.
Using the CellTiter-Glo luminescent cell viability assay, the amount of cellular ATP was measured in the lymphoblastoid cell line with complete culture medium following compound treatment for 24 hours. The assay was performed in opaque white Kalypsys 1536-well plates. In the screen, tetraoctylammonium bromide was used as positive control. Library compounds were measured for their ability to cause acute toxicity in the cell line, as reflected by a decrease in intracellular ATP levels, in a concentration-dependent manner. […] AC50 values were determined from concentration-response data modeled with the standard Hill equation.
qHTS protocol for CellTiter Glo lymphoblastoid cellular assay
[Step] [Parameter] [Value] [Description]
1. Reagent; 5 uL; 2500 lymphoblastoid cells/well
2. Time; 5 hr; 37 C incubation
4. Controls; 23 nL; Tetraoctylammonium bromide 6.4pM to 92 uM
5. Time; 24 hr; 37 C incubation
6. Reagent; 5 uL; CellTiter Glo reagent
7. Time; 30 min; Room Temperature
8. Detection; Luminescence; Viewlux plate reader
Keywords: cell viability, cytotoxicity, lymphoblastoid cell line, luminescence, NTPHTS, NTPHTS_NCGC, NIEHS, DSSTox, MLSMR, MLSCN, NIH Roadmap, qHTS, NCGC
Potency is the fitted concentration of half-maximal effect.

| SMILES | activity change, negative = cytotoxicity [%] | Potency |
| --- | --- | --- |
| CCCCC(CC)COCC1CO1 (stereo not given) | -12.3 | – |
| COc1cccc2sc(N)nc12 | 3.55 | – |
| CC(C)c1ccccc1 | 3.28 | – |
| NS(=O)(=O)O | -5.62 | – |
| NC(N)=S | 8.82 | – |
| O=[N+]([O-])c1ccccc1CCO | -1.55 | – |
| Cc1ccc2ccccc2c1[N+](=O)[O-] | -5.01 | – |
| CO[Si](CCCNCCC[Si](OC)(OC)OC)(OC)OC | 1.45 | – |
| COCCOC(=O)c1ccccc1C(=O)OCCOC | -2.65 | – |
| CCCCN(CCO)CCCC | 3.4 | – |
| Nc1cc(Cl)c(N)c(Cl)c1 | 1.31 | – |
| Cc1ccc(C(=O)O)cc1 | 0.347 | – |
| c1ccsc1 | 8.23 | – |
| C=CCCCCCC | -0.605 | – |
| CCNc1cc(O)ccc1C | -11.2 | – |
| CCc1ccccc1O | -5.77 | – |
| O=[N+]([O-])c1cc(C(F)(F)F)ccc1Cl | -6.63 | – |
| Cc1ccc(C)c(N)c1 | -12.6 | – |
| C[C@@H]1CC2(OC[C@]3(C)O[C@H]23)O[C@H]2C[C@@]3(C)[C@@H]4CC[C@H]5C(C)(C)C(O[C@@H]6OC[C@@H](O)[C@H](O)[C@H]6O)CC[C@@]56C[C@@]46CC[C@]3(C)[C@@H]12 (stereo not given in full) | -17 | – |
| CCOc1cccc(N)c1 | -10.1 | – |

| SMILES | activity change, negative = cytotoxicity [%] | Potency |
| --- | --- | --- |
| CCOC(=O)OCC | -0.222 | – |
| O=C(O)c1cccc([N+](=O)[O-])c1 | -10.3 | – |
| CC1(N)CCC(C(C)(C)N)CC1 (stereo not given) | -9.6 | – |
| CC(C)N(C)C | 1.7 | – |
| O=[N+]([O-])c1ccc2nc[nH]c2c1 | 2.57 | – |
| CC(O)COC(C)(C)C (stereo not given) | 5.99 | – |
| Cc1cc(C(=O)O)ccc1[N+](=O)[O-] | -6.72 | – |
| CC(C)N=C=NC(C)C | 9.51 | – |
| CC(C)C(C)C | -4.16 | – |
| OCCO | 10.7 | – |
| CCCCC/C=C/C=C/C=O | – | 39.8 µM (active) |
| Cc1cscn1 | 4.24 | – |
| CC(=O)c1ccccn1 | -0.624 | – |
| CNC(=O)N(c1ccccc1)c1ccccc1 | -6.26 | – |
| CC(C)(C)OCC1CO1 (stereo not given) | -1.84 | – |
| CCCCC(CC)CO (stereo not given) | -5.02 | – |
| c1ccc2c(c1)Oc1ccccc1S2 | -5.56 | – |
| CC(C)CCOC(=O)/C=C/c1ccccc1 | -2.01 | – |
| Cc1cc(C2(c3cc(C)c(O)cc3C)OS(=O)(=O)c3ccccc32)c(C)cc1O | -6.05 | – |
| Nc1nc(CC(=O)O)cs1 | -0.431 | – |
